The supplement of paper PMC13380429

system: Vero E6 infected with SARS-CoV-2; assay: morphology score (similarity to uninfected cells); higher = more like uninfected cells; conditions: 24 h

Structure (SMILES) | morphology score
Sc1ncnc2nc[nH]c12 [mercaptopurine] (0.833333 µM) | 0.0241
C=C[C@]1(C)C[C@@H](OC(=O)CSC(C)(C)CNC(=O)[C@H](N)C(C)C)[C@]2(C)[C@H](C)CC[C@]3(CCC(=O)[C@H]32)[C@@H](C)[C@@H]1O [valnemulin] (10 µM) | 0.0538
CCN1C(C)(C)CC(Oc2ccc(C(=O)Nc3ccc(NC(=O)Nc4cc(C(C)(C)C)on4)cc3)nc2)CC1(C)C (10 µM) | -0.0181
CN(C)C(=O)N[C@H]1CC[C@H](CCN2CCN(c3cccc(Cl)c3Cl)CC2)CC1 [cariprazine] (10 µM) | -0.0979
O=C(O)[C@@H]1C[C@@H](C2CCCCC2)CN1C(=O)CP(=O)(O)CCCCc1ccccc1 [fosinoprilat] (10 µM) | 0.0775
COc1ccn2ncc(-c3nc4[nH]nc(NC(=O)c5ccc(F)cc5)c4cc3F)c2c1 (10 µM) | 0.00883
CC(C)=CCC/C(C)=C/CC/C(C)=C/CSc1ccccc1C(=O)O [salirasib] (10 µM) | 0.161
O=C(Nc1ccc(C(=O)O)c(O)c1)c1ccccc1 [benzoylpas] (10 µM) | 0.206
O=C(O)[C@H](Cc1ccccc1)NCc1ccc(Cl)cc1 (10 µM) | 0.0118
CC(C)c1cc(-c2n[nH]c(=O)n2-c2ccc3c(ccn3C)c2)c(O)cc1O [ganetespib] (0.833333 µM) | 0.0711
COc1ncc(-c2ccc3nccc(-c4ccnnc4)c3c2)cc1NS(=O)(=O)c1ccc(F)cc1F (0.833333 µM) | -0.0933
COC(=O)Nc1ccc(-c2nc(N3CCOCC3)c3cnn(C4CCN(Cc5cccnc5)CC4)c3n2)cc1 (10 µM) | -0.198
Cl/C=C\C[N+]12CN3CN(CN(C3)C1)C2 [1-((Z)-3-chloroallyl)-1,3,5,7-tetraazaadamantan-1-ium] (10 µM) | 0.0348
CN1CCC[C@@H]1CCO[C@](C)(c1ccccc1)c1ccc(Cl)cc1 [clemastine] (10 µM) | 0.677
CCn1cc(C(=O)O)c(=O)c2cc3c(cc21)OCO3 [oxolinic-acid] (10 µM) | 0.162
CC(=O)Nc1c(I)c(C(=O)O)c(I)c(N(C)C(C)=O)c1I [metrizoic-acid] (10 µM) | 0.0802
N[C@H](C(=O)O)c1cc(O)no1 [ibotenic-acid] (10 µM) | -0.00755
Cc1ccc(C(=O)Nc2ccc(CN3CCN(C)CC3)c(C(F)(F)F)c2)cc1C#Cc1cnc2[nH]ncc2c1 (10 µM) | 0.453
O=C(O)CNC(=O)c1ccccc1I [2-iodohippuric-acid] (10 µM) | -0.111
CN/C(=N\c1ccc(C2=NNC(=O)CC2C)cc1)NC#N (stereo not given) [siguazodan] (10 µM) | 0.0721

Structure (SMILES) | morphology score
C[Se]C[C@H](N)C(=O)O [Se-methylselenocysteine] (10 µM) | 0.107
CCCN[C@H]1CCc2nc(N)sc2C1 [pramipexole] (10 µM) | 0.032
Nc1ncnc2[nH]nc(Nc3ccc(F)cc3)c12 (0.833333 µM) | -0.00281
CCn1cc(-c2ccnc3[nH]c(-c4cccc(CN(C)C)c4)cc23)c(-c2ccc(NC(=O)N(C)C)cc2)n1 (0.833333 µM) | -0.185
Oc1cc2c(cc1O)CN(C(=S)NCCc1ccc(Cl)cc1)CCC2 [capsazepine] (10 µM) | -0.103
CCN1C[C@]2(COC(=O)c3ccccc3N3C(=O)C[C@H](C)C3=O)CC[C@H](OC)[C@@]34[C@@H]5C[C@H]6[C@H](OC)[C@@H]5[C@](O)(C[C@@H]6OC)[C@](O)([C@@H](OC)[C@H]23)[C@@H]14 [methyllycaconitine] (10 µM) | 0.00671
COc1c(O[C@@H]2O[C@H](CO)[C@@H](O)[C@H](O)[C@H]2O)cc2c(c1OC)-c1ccc(SC)c(=O)cc1[C@@H](NC(C)=O)CC2 [thiocolchicoside] (10 µM) | -0.00288
COc1ccc(-c2csc(NC(=O)[C@H]3CCCCN3S(=O)(=O)c3ccc(C)cc3)n2)cc1 (10 µM) | 0.424
CC(=O)N[C@@H](CS)C(=O)O [acetylcysteine] (10 µM) | 0.183
CC(C)[C@H]1[C@@H]2CC[C@@H](C2)[C@@H]1N (10 µM) | 0.109
COC(=O)C1=CCCN(C)C1 [arecoline] (10 µM) | 0.184
Cn1nnc(-c2ccc(-c3ccc(N4C[C@H](CO)OC4=O)cc3F)cn2)n1 [tedizolid] (10 µM) | 0.127
N#C/C(=C\c1ccc(O)c(O)c1)C(=O)NCc1ccccc1 (10 µM) | 0.214
CC[C@]12CCCN3CCc4c(n(c5ccccc45)[C@@](O)(C(=O)OC)C1)[C@@H]32 [vincamine] (10 µM) | 0.0512
CN1C(=O)N(c2cc(Cl)cc(Cl)c2)C(=O)[C@]12CN(Cc1cc(C(=O)O)cs1)C[C@H]2c1ccc(C#N)cc1 (10 µM) | 0.281
COc1cc(OC)c(NC(=O)Nc2cc(C)on2)cc1Cl (10 µM) | 0.268
CC(=O)Nc1ccc(O)cc1 [paracetamol] (10 µM) | -0.0685
Cc1cccc(C)c1NC(=O)c1ccc(N)cc1 [ameltolide] (10 µM) | -0.146
CC(C)c1nc(CN(C)C(=O)N[C@H](C(=O)N[C@@H](Cc2ccccc2)C[C@H](O)[C@H](Cc2ccccc2)NC(=O)OCc2cncs2)C(C)C)cs1 [ritonavir] (10 µM) | 0.0318
CS[C@H]1SC[C@H]2C(=O)N(C)[C@@H](C(C)C)C(=O)OC[C@@H](NC(=O)c3cnc4ccccc4n3)C(=O)N[C@@H](C)C(=O)N(C)[C@@H]1C(=O)N(C)[C@@H](C(C)C)C(=O)OC[C@@H](NC(=O)c1cnc3ccccc3n1)C(=O)N[C@@H](C)C(=O)N2C [echinomycin] (0.833333 µM) | -0.0512
